Compound activity deposited in PubChem by The Scripps Research Institute Molecular Screening Center.
DAX1 inh-1: blocks DAX1 repression of SF-1 activated StAR promoter. HEK293T StAR-luciferase reporter, SF-1/DAX-1 repression relief. inhibition, % at 6.8 µM. hit rate 1.1% among 370,000. AID 652010;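 active = inhibition above the mean over all tested compounds plus 3 SD, cut at about 3.6% in these data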;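 note: 0% = DAX-1 cells with DMSO and 100% = cells lacking DAX-1 with DMSO; higher inhibition means more luminescence from relief of DAX-1 repression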
hcDAF-12 act: H. contortus DAF-12 activation, primary screen; HEK293 hcDAF-12 lit1-tk-luc reporter, luminescence; 0% DMSO, 100% Δ7-dafachronic acid; activation, % at 6.8 µM; hit rate 1.4% among 370,000;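 active = activation above the mean of all tested compounds plus 3 SD, cut at about 5.5% in these data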;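 note: 100% = response to 3 µM Δ7-dafachronic acid high control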
DAX1 inh-2: NR0B1 (DAX1) inhibition. AID 504766. HEK293 Gal4-DAX1 luciferase reporter, luminescence. hit rate 0.99% among 340,000. inhibition, % at 6.75 µM. P51843;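 active = inhibition above the mean over all tested compounds plus 3 SD, cut at about 4.2% in these data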;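 note: 0% = DAX1-transfected cells with DMSO and 100% = empty-vector control cells with DMSO; inhibition shows as a rise in luminescence from relieved DAX1 repression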
ssDAF12 agonist: activators of S. stercoralis DAF-12 nuclear receptor. HEK293 ssDAF-12/GRIP1 lit1-tk-luc reporter, luminescence; % of 3 µM dafachronic acid response. activation, % at 6.8 µM. hit rate 1% among 370,000. AID 652126;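 active = activation above the mean over all tested compounds plus 3 SD, cut at about 0.9% in these data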;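 note: 0% = DMSO-only wells and 100% = 3 µM delta7-dafachronic acid wells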
hgDAF-12 ag: agonists of H. glycines DAF-12 nuclear receptor; HEK293 GAL4-hgDAF12 UAS-luciferase reporter, agonist luminescence; normalized to butyrate control; activation, % at 6.8 µM; hit rate 1.8% among 370,000; AID 687014;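 active = activation above a cutoff set at the mean of all screened compounds plus 3 SD, cut at about 10% in these data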;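 note: 0% = DMSO wells and 100% = sodium butyrate wells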
DAX1 conf: NR0B1 (human) inhibition, confirmation; shares compounds with DAX1 inh-1; HEK293T StAR-promoter luciferase reporter, SF-1/DAX-1 repression; inhibition, % at 6.8 µM; hit rate 87% among 2,400; AID 652134;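 active = inhibition above the average of every tested compound plus 3 SD, cut at about 3.8% in these data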;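 note: 0% = DAX-1 cells with DMSO and 100% = no DAX-1 control cells with DMSO; active compounds raise luminescence by relieving repression of the StAR reporter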
Target sequence (P51843 whole entry, looked up): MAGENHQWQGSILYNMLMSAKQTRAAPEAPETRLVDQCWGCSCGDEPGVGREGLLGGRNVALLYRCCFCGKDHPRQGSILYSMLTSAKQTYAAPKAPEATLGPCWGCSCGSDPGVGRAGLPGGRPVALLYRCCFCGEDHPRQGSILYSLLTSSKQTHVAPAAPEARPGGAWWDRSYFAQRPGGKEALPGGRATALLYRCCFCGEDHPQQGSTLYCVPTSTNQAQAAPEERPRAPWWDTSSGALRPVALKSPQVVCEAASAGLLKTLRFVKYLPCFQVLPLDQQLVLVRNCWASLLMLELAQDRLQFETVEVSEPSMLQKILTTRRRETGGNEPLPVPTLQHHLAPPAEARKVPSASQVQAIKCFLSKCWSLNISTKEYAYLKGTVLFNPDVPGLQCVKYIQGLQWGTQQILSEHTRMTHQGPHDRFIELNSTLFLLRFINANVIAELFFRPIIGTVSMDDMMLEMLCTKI
SF1 AF2mut Luc: nonselective inhibitor or artifact in SF-1 mutant DAX1 counter-screen. HEK293 StAR-luciferase, SF-1 AF2 mutant, luminescence. inhibition, % at 6.8 µM. hit rate 78% among 2,400. shares compounds with DAX1 inh-1;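 active = inhibition above the mean of all tested compounds plus 3 SD, cut at about 3% in these data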;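 note: 0% = DAX-1 transfected cells with DMSO and 100% = cells without DAX-1 with DMSO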
LXRb hcDAF ctr: activates human LXR-beta, counter-screen for hcDAF-12 agonists. shares compounds with hcDAF-12 act. 3,400 tested, under 10 active. HEK293 Gal4-LXR tk-luc reporter, luminescence, 24 h; normalized: DMSO 0%, positive control 100%. activation, % at 6.8 µM;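 active = mean percent activation of the reporter above a cutoff set as the average over tested compounds plus their standard deviation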
hcDAF12 ag: confirmation of H. contortus DAF-12 agonists; shares compounds with hcDAF-12 act; HEK293 hcDAF-12 lit1-tk-luc reporter, luminescence; % of Δ7-dafachronic acid response; activation, % at 6.8 µM; hit rate 61% among 3,400; AID 743032;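 active = mean activation across triplicate tests above the threshold derived from the earlier primary screen, cut at about 5.5% in these data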;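 note: 0% = DMSO only wells and 100% = 3 µM Δ7-dafachronic acid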
hgDAF12 ag: hgDAF-12 agonism, confirmation assay | shares compounds with hgDAF-12 ag | HEK293 GAL4-hgDAF12 luciferase reporter, agonist mode; percent of butyrate response | activation, % at 6.8 µM | hit rate 80% among 3,300 | AID 743050;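 active = mean activation over triplicate wells above the hit cutoff derived from the earlier primary screen, cut at about 11% in these data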;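 note: 0% = DMSO low control and 100% = 2 mM sodium butyrate high control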
LXRb DAF12 ctr: activates human LXR-beta, counter-screen for DAF-12 agonists; shares compounds with hgDAF-12 ag; HEK293 Gal4-LXR luciferase reporter, 24 h; activation, % at 6.8 µM; 3,300 tested, under 10 active;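 active = mean activation of the triplicate above a set limit carried over from the primary screen, none filed active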
* hit, by the source's call; · = no result shown. Shown are actives, neighbours in structure and some others; about 4.1% of the full set was active somewhere.

SMILES	DAX1 inh-1	hcDAF-12 act	DAX1 inh-2	ssDAF12 agonist	hgDAF-12 ag	DAX1 conf	SF1 AF2mut Luc	hgDAF12 ag	LXRb DAF12 ctr	others
COCCN(CC1CCCN(C2Cc3ccccc3C2)C1)C(=O)c1cccs1 (centres undefined)	0.7	3.6	0.0	-0.6	0.4	·	·	·	·
O=C(CSC(=S)N1CCSCC1)c1ccccc1	5.0*	3.5	0.6	0.6	18.2*	11.5*	6.9*	18.6*	0.8
Cc1ccccc1Cn1ccc2ccc(-c3ccc4ccn(Cc5ccccc5)c4c3)cc21	-1.1	-1.1	·	-0.7	4.1	·	·	·	·
CC(=O)c1cccc(N/C=C\C(=O)c2ccc(C)cc2)c1	6.0*	9.6*	0.4	0.7	19.6*	18.6*	8.5*	25.1*	1.1	LXRb hcDAF ctr=1.9;hcDAF12 ag=9.7*
CCC(NC(=O)c1cc(COc2ccc(OC)cc2Cl)on1)c1ccncc1 (centres undefined)	-3.8	-0.5	-0.1	0.2	1.7	·	·	·	·
N#C/C(=N\Nc1ccc(Cl)cc1)C(=N)N1CCCCCC1	7.6*	4.5	10.4*	0.1	17.9*	21.5*	8.8*	24.4*	1.2
COc1ccc(CN2C(=O)CSCCC2(C)c2nnnn2-c2c(C)cccc2C)cc1 (centres undefined)	-0.9	-2.1	·	-0.7	-1.4	·	·	·	·
CCC(CO)Nc1ncnc2c1cnn2-c1ccc(OC)cc1 (centres undefined)	5.1*	3.3	1.2	0.1	16.4*	8.4*	4.4*	8.8	0.7
Clc1ccc(-n2ncc3c(NCC4CCCO4)ncnc32)cc1 (centres undefined)	7.1*	3.3	2.3	0.4	13.7*	4.6*	-0.1	17.0*	0.9
Cc1ccsc1/C=N/NC(=O)Nc1ccccc1	5.8*	3.9	5.2*	1.1*	16.5*	11.3*	6.9*	17.2*	0.7
CN(C)CC(=O)N[C@H]1C[C@@H]2O[C@@H](CO)CC[C@@H]2O[C@@H]1CCc1ccc(C2=CCCCC2)cc1	0.8	-1.0	·	-1.5	-1.1	·	·	·	·
O=C(OC12CCCN(C1)/C(=C/c1ccc(Cl)cc1)C2)c1ccco1 (centres undefined)	0.5	-2.4	·	-1.4	-2.6	·	·	·	·
CC(C)Nc1ncnc2c1cnn2-c1ccccc1	5.4*	4.0	0.0	-0.3	16.8*	7.2*	4.2*	12.2*	0.8
COc1ccc(CNC(=O)C(=O)c2cn(CC(=O)N3CCOCC3)c3ccccc23)cc1	0.1	-0.6	1.3	-0.2	0.8	·	·	·	·
COCCOCCn1c(/C=C/c2ccccc2)nc2ccccc21	6.2*	3.1	4.1	0.2	13.2*	13.7*	6.8*	14.9*	0.8
CC(=O)CC[C@H]1CC[C@]2(CCCN(C(=O)c3ccccc3)C2)O1	0.1	-0.3	·	-1.3	1.4	·	·	·	·
CC(C)C[C@H]1COc2cccc(NCCO)c2S(=O)(=O)N1	1.3	-0.4	·	-1.5	0.1	·	·	·	·
COc1ccc(C(=O)c2oc3ccc(OC)cc3c2N)cc1	6.1*	3.2	2.8	-0.6	20.7*	12.2*	5.8*	14.8*	0.8
CC(C)CC(=O)Nc1ccc(-c2nc3ccccc3c(=O)[nH]2)cc1	5.0*	3.2	1.5	-0.1	15.7*	16.5*	7.6*	20.6*	1.2
OC(c1ccccc1)(c1ccccc1)C1CCN(CCCOc2cccc(F)c2)CC1	-0.4	0.6	·	-1.1	2.7	·	·	·	·
O=C(/C=C/c1ccccc1)Nc1scc(-c2ccccc2)c1C(=O)O	5.1*	4.0	2.7	-0.2	15.3*	8.9*	8.6*	10.7*	0.6
